Results from the supplement of paper PMC10849652.
The full data set covers some 8,800 targets. This sample favours those with a hit. About 0.5% of all pairs of compound and target were hits.

How the values were obtained:
Assay in all cases: log2 fold change, soluble protein after heating vs DMSO (PISA); higher = thermal stabilisation; K562 lysate, 10 uM; active = over 0.2 and 3.5 SD of the protein, either way, in both replicates (recomputed)
[1] = compound: CCCS(=O)(=O)Nc1ccc(F)c(C(=O)c2c[nH]c3ncc(Cl)cc23)c1F
How it was run: (§1)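 Soluble protein was defined as the supernatant remaining after 21,000xg for 90 min, following pooling of heated aliquots and adjustment to 0.5% NP-40 at 4°C. Before that, crude K562 extract at 1 mg/mL protein in PBS pH 7.4 with 1 mM MgCl2 was treated with 10 μM compound for 30 min and heated for 3 min across 48°C-58°C. Quantification used TMTpro 16plex LC-MS/MS with channel sums equalised, and values are log-two fold changes in thermal stability relative to solvent controls from duplicates.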

barasertib = compound: CCN(CCCOc1ccc2c(Nc3cc(CC(=O)Nc4cccc(F)c4)[nH]n3)ncnc2c1)CCOP(=O)(O)O [barasertib]
How it was run: as §1

volasertib = compound: CC[C@@H]1C(=O)N(C)c2cnc(Nc3ccc(C(=O)N[C@H]4CC[C@H](N5CCN(CC6CC6)CC5)CC4)cc3OC)nc2N1C(C)C [volasertib]
How it was run: as §1

saracatinib = compound: CN1CCN(CCOc2cc(OC3CCOCC3)c3c(Nc4c(Cl)ccc5c4OCO5)ncnc3c2)CC1 [saracatinib]
How it was run: as §1

[2] = compound: CNC(=O)C1=CC=CC=C1NC2=NC(=NC=C2Cl)NC3=C(C=C(C=C3)N4CCOCC4)OC
How it was run: as §1

[3] = compound: CNc1nc(-c2ccc3c(N)n[nH]c3c2)cc(N2C[C@@H](C(=O)NC3CCCCC3)CC[C@H]2C)n1
How it was run: as §1

alisertib = compound: COc1cc(Nc2ncc3c(n2)-c2ccc(Cl)cc2C(c2c(F)cccc2OC)=NC3)ccc1C(=O)O [alisertib]
How it was run: as §1

[4] = compound: COc1cc2nc(-c3cc(F)ccc3O)nc(N[C@@H]3CNC[C@H]3C(C)(C)O)c2cc1OC
How it was run: as §1

gefitinib = compound: COc1cc2ncnc(Nc3ccc(F)c(Cl)c3)c2cc1OCCCN1CCOCC1 [gefitinib]
How it was run: as §1

[5] = compound: CCn1cc(-c2ccnc3[nH]c(-c4cccc(CN(C)C)c4)cc23)c(-c2ccc(NC(=O)N(C)C)cc2)n1
How it was run: as §1

[6] = compound: CN1CCC(CNc2ccc3ncc(-c4cccc(OC(F)(F)F)c4)n3n2)CC1
How it was run: as §1

alvocidib = compound: CN1CC[C@H](c2c(O)cc(O)c3c(=O)cc(-c4ccccc4Cl)oc23)[C@H](O)C1 [alvocidib]
How it was run: as §1

[7] = compound: CC[C@@H]1C(=O)N(C)c2cnc(Nc3ccc(C(=O)NC4CCN(C)CC4)cc3OC)nc2N1C1CCCC1
How it was run: as §1

[8] = compound: CCn1c(C(=O)N(C2CC2)C2CC2)cc2c3c(ncn3C)c(Nc3cc(C)n(C)n3)nc21
How it was run: as §1

Tubastatin A = compound: CN1CCc2c(c3ccccc3n2Cc2ccc(C(=O)NO)cc2)C1 [Tubastatin A]
How it was run: as §1

encorafenib = compound: COC(=O)N[C@@H](C)CNc1nccc(-c2cn(C(C)C)nc2-c2cc(Cl)cc(NS(C)(=O)=O)c2F)n1 [encorafenib]
How it was run: as §1

[9] = compound: COC(=O)[C@H](CCSC)NC(=O)C1=C(C=C(C=C1)NC[C@H](CS)N)C2=CC=CC=C2
How it was run: as §1

sotrastaurin = compound: CN1CCN(c2nc(C3=C(c4c[nH]c5ccccc45)C(=O)NC3=O)c3ccccc3n2)CC1 [sotrastaurin]
How it was run: as §1

vemurafenib = compound: CCCS(=O)(=O)Nc1ccc(F)c(C(=O)c2c[nH]c3ncc(-c4ccc(Cl)cc4)cc23)c1F [vemurafenib]
How it was run: as §1

defactinib = compound: CNC(=O)c1ccc(Nc2ncc(C(F)(F)F)c(NCc3nccnc3N(C)S(C)(=O)=O)n2)cc1 [defactinib]
How it was run: as §1

Measured: log2 fold change

KIF21A (UniProt H0YI78)
inactive: [1] 0.017 | barasertib -0.198 | volasertib -0.008 | saracatinib -0.151 | [2] 0.056 | [3] -0.01 | alisertib -0.003 | [4] 0.029 | gefitinib -0.1

KIF2A isoform 2 (UniProt O00139)
UniProt O00139, sequence (O00139 whole entry, looked up): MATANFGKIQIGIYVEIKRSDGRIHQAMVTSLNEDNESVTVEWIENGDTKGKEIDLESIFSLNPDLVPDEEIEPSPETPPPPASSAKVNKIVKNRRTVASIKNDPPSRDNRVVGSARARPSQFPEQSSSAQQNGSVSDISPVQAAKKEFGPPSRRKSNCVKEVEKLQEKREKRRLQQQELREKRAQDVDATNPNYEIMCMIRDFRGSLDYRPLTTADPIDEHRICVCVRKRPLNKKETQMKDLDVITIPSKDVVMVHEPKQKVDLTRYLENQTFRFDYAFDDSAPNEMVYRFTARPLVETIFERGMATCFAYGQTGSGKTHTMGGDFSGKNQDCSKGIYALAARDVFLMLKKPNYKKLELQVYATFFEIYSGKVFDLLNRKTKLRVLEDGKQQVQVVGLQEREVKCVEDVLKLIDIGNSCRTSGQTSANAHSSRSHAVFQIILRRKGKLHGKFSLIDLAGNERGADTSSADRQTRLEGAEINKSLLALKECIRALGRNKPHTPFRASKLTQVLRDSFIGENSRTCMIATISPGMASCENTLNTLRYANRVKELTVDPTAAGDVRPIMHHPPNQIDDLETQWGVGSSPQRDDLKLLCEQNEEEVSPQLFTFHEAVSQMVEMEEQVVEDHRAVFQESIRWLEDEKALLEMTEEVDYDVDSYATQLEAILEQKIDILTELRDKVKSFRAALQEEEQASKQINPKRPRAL
inactive: [5] 0.129 | [6] 0.316 | alvocidib 0.153

MAP4K4 isoform 6 (UniProt O95819)
UniProt O95819, sequence (O95819 whole entry, looked up): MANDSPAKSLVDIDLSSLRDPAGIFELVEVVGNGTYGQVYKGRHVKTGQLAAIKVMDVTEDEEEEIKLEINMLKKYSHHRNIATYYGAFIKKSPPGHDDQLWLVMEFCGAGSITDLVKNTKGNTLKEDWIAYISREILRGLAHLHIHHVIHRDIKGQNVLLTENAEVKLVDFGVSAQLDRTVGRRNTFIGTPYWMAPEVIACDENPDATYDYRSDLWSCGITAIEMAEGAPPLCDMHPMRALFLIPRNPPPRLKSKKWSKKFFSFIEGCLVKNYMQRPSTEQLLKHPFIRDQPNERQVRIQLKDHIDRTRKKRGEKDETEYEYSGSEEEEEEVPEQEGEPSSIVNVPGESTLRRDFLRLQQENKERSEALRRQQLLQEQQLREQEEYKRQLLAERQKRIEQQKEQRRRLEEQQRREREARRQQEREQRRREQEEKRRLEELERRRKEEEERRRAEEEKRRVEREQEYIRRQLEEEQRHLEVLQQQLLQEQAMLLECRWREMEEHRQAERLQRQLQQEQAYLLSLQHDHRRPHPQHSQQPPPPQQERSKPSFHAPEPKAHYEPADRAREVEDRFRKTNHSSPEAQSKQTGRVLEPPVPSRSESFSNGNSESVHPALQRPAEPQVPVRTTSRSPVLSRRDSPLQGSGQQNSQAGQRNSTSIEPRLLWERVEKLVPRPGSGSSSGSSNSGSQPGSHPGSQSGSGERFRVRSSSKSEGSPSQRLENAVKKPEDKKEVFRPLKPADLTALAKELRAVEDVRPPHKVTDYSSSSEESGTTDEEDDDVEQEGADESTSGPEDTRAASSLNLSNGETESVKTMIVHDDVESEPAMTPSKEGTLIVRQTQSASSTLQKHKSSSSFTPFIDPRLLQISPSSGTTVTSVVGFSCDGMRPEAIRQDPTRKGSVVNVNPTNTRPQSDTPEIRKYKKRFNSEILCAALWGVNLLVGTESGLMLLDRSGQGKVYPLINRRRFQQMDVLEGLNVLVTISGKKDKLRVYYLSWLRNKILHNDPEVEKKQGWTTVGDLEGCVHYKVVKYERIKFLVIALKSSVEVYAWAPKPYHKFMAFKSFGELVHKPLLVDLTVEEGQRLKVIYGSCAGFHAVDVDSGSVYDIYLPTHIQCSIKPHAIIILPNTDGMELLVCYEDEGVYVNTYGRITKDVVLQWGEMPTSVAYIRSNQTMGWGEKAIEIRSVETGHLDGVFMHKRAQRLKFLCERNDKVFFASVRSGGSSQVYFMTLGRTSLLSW
inactive: [1] 0.073 | barasertib 0.06 | [7] 0.06 | volasertib -0.04 | [8] -0.025 | saracatinib 0.006 | Tubastatin A 0.024 | [2] -0.067 | [3] -0.016 | encorafenib 0.207 | [9] -0.034 | [4] -0.058

MED25 isoform 3 (UniProt Q71SY5)
UniProt Q71SY5, sequence (Q71SY5 whole entry, looked up): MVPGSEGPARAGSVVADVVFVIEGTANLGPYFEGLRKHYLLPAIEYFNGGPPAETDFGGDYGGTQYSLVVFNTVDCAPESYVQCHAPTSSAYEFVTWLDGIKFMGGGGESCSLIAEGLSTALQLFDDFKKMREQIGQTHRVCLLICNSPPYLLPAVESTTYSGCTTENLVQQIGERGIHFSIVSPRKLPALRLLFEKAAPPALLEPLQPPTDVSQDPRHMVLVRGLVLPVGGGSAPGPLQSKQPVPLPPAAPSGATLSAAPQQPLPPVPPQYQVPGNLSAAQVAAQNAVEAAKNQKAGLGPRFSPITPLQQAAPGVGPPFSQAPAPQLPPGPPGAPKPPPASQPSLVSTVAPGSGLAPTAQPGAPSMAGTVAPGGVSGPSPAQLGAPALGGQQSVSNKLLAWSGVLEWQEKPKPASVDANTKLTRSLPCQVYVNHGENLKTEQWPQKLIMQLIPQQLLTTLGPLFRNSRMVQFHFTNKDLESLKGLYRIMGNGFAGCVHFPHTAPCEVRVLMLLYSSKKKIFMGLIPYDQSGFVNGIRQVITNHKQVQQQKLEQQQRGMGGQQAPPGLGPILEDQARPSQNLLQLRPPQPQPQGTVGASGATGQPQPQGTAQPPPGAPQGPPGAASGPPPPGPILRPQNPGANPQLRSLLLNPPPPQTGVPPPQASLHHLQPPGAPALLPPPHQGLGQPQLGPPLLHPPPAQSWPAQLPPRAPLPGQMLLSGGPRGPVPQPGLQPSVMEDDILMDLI
active: [7] -0.256
inactive: [1] 0.018 | barasertib 0.034 | volasertib -0.032 | [8] -0.046 | [5] 0.013 | [6] -0.056 | saracatinib 0.032 | sotrastaurin 0.083 | alvocidib 0 | Tubastatin A 0.056 | [2] -0.033 | [3] -0.022 | encorafenib -0.123 | [9] 0.005 | alisertib 0.125 | [4] 0.01 | gefitinib -0.029

KRAS isoform 2 (UniProt P01116)
inactive: [1] 0.019 | [7] 0.156 | volasertib -0.125 | [8] 0.077 | saracatinib -0.06 | sotrastaurin -0.013 | Tubastatin A 0.076 | [2] -0.037 | [3] 0.046 | encorafenib -0.109 | [9] -0.062 | [4] 0.019

MRC2 (UniProt Q9UBG0)
inactive: [7] 0.205 | [5] 0.053 | [6] 0.124 | saracatinib 0.301 | sotrastaurin -0.054 | alvocidib 0.04 | [2] -0.062 | [3] 0.05 | encorafenib 0.031 | [9] -0.301 | alisertib -0.075 | gefitinib 0.046

MAN2B2 (UniProt Q9Y2E5)
UniProt Q9Y2E5, sequence (Q9Y2E5 whole entry, looked up): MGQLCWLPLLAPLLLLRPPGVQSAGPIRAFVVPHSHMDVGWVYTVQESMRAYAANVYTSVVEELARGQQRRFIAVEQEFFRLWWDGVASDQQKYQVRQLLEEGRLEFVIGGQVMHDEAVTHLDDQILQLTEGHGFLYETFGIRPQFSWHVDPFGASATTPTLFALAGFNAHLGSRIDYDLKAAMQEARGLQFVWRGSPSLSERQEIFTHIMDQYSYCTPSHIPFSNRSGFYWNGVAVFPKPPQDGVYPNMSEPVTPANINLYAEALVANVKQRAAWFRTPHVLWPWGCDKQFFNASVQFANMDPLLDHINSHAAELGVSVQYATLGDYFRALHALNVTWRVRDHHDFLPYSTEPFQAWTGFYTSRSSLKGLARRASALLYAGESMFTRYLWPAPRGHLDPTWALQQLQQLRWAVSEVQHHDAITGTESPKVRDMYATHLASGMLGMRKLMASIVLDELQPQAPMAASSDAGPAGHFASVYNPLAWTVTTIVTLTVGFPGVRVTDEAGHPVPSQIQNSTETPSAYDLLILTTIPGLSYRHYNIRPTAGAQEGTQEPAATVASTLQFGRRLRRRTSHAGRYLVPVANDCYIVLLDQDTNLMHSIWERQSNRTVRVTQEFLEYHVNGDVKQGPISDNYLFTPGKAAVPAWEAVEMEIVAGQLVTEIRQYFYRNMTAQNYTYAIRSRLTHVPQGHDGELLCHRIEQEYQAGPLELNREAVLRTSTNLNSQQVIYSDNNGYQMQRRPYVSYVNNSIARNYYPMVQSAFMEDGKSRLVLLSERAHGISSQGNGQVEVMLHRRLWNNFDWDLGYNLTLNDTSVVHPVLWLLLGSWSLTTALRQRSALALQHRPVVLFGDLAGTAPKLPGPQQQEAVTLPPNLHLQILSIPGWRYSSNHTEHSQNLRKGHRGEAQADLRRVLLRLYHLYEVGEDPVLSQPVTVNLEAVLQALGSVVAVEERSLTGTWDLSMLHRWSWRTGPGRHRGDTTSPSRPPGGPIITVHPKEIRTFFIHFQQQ
inactive: [1] -0.028 | barasertib -0.047 | [7] -0.013 | volasertib -0.006 | [8] -0.022 | saracatinib -0.053 | sotrastaurin -0.024 | alvocidib 0.199 | Tubastatin A 0.029 | [2] -0.006 | [3] 0.059 | encorafenib -0.004 | [9] 0.073 | alisertib 0.032 | [4] 0.049 | gefitinib -0.017
active: [5] 0.648 | [6] -0.649

KRI1 (UniProt Q8N9T8)
inactive: vemurafenib -0.079 | barasertib -0.03 | [7] 0.005 | [8] 0.021 | [5] -0.005 | [6] -0.014 | saracatinib 0 | sotrastaurin 0.008 | alvocidib 0.017 | Tubastatin A -0.113 | [2] 0.016 | defactinib 0.019 | [3] -0.012 | encorafenib 0.038 | [9] 0.009 | alisertib 0.042 | gefitinib -0.106

MPP5 (UniProt Q8N3R9)
inactive: vemurafenib -0.029 | barasertib -0.058 | [7] -0.011 | [8] 0.042 | [5] -0.084 | [6] -0.038 | saracatinib -0.04 | sotrastaurin -0.006 | alvocidib 0.066 | Tubastatin A -0.08 | [2] -0.051 | defactinib 0.034 | [3] 0.045 | encorafenib 0.073 | [9] 0.114 | alisertib -0.217 | gefitinib -0.139

MEGF8 (UniProt Q7Z7M0)
inactive: barasertib 0.049 | [7] 0.076 | [8] -0.048 | [5] 0.124 | [6] 0.028 | saracatinib 0.283 | sotrastaurin -0.003 | alvocidib 0.03 | Tubastatin A 0.156 | [2] 0.058 | [3] -0.051 | encorafenib -0.01 | [9] 0.131

LYN isoform 2 (UniProt P07948)
inactive: [7] -0.077 | [8] -0.075 | [5] -0.031 | [6] 0.024 | saracatinib 0.353 | sotrastaurin 0.074 | alvocidib 0.138 | Tubastatin A -0.153 | [2] 0.175 | [3] 0.014 | encorafenib -0.063 | [9] 0.301 | alisertib 0.229 | gefitinib 0.054

LEPROT (UniProt O15243)
UniProt O15243, sequence (O15243 whole entry, looked up): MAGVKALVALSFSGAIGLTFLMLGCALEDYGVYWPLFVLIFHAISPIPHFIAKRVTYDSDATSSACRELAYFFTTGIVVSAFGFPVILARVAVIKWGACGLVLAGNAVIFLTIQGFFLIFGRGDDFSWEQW
inactive: [1] 0.112 | barasertib 0.042 | [7] 0.144 | volasertib 0.102 | [8] -0.086 | [5] -0.043 | [6] -0.02 | sotrastaurin -0.009 | alvocidib 0.006 | Tubastatin A 0.01 | [2] 0 | encorafenib -0.003 | [9] 0.01 | [4] 0.022

MAP3K6 (UniProt O95382)
inactive: vemurafenib -0.006 | [7] 0.164 | defactinib -0.096 | encorafenib 0.167 | [9] -0.031 | alisertib 0.026 | gefitinib -0.022

MOCS3 (UniProt O95396)
inactive: vemurafenib -0.12 | barasertib -0.018 | [7] -0.038 | [8] 0.037 | [5] -0.273 | [6] 0.264 | saracatinib 0.06 | sotrastaurin 0.11 | alvocidib -0.213 | Tubastatin A -0.082 | [2] 0.111 | defactinib -0.161 | [3] -0.008 | encorafenib 0.056 | [9] -0.094 | alisertib 0.031 | gefitinib -0.231

KLC1 isoform 10 (UniProt Q07866)
UniProt Q07866, sequence (Q07866 whole entry, looked up): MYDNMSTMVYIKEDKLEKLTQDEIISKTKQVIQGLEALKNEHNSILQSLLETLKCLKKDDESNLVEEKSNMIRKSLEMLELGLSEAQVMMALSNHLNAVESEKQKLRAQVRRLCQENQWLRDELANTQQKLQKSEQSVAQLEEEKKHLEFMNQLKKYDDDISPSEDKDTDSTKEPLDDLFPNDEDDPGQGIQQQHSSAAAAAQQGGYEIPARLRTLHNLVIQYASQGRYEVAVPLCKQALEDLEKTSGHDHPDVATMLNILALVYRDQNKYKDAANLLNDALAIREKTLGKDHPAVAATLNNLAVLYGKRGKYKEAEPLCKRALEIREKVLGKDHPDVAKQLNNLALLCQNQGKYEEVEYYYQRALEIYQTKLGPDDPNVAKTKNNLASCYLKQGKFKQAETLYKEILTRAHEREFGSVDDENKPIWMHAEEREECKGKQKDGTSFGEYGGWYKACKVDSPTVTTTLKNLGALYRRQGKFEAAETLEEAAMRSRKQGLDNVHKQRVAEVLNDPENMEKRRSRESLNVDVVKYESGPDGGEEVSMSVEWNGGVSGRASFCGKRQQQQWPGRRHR
inactive: barasertib 0.238 | [7] 0.152 | [2] 0.147 | encorafenib 0.06 | [9] -0.109

LRRIQ1 (UniProt Q96JM4)
inactive: vemurafenib -0.023 | [1] 0.02 | volasertib 0.015 | [8] -0.015 | sotrastaurin 0.027 | Tubastatin A -0.096 | defactinib -0.031 | [4] -0.037

KIF18B (UniProt Q86Y91)
inactive: [1] 0.017 | [7] 0.221 | volasertib -0.046 | saracatinib 0.04 | sotrastaurin 0.106 | [3] -0.067 | encorafenib -0.159 | [9] -0.04 | [4] 0.046

MDM2 isoform 11 (UniProt Q00987)
UniProt Q00987, sequence (Q00987 whole entry, looked up): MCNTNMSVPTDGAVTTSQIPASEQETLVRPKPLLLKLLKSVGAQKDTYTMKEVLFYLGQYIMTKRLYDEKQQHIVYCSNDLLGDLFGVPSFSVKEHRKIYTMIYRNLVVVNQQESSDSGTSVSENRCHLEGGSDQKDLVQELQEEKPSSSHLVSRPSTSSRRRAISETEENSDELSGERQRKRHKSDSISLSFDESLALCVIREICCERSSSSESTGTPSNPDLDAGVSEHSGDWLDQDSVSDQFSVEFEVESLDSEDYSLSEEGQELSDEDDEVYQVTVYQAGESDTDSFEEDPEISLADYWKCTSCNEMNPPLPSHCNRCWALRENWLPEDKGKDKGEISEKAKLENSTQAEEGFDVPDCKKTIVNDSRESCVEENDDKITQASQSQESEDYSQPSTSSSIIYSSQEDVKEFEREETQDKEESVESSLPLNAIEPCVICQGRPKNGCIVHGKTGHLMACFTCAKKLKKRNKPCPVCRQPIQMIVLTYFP
inactive: vemurafenib -0.035 | barasertib -0.238 | [8] -0.03 | [5] 0.024 | [6] -0.038 | sotrastaurin 0.053 | alvocidib -0.127 | Tubastatin A 0.15 | [2] 0.041 | defactinib 0.158

MAPK12 (UniProt P53778)
active: [5] 0.974
inactive: vemurafenib 0.084 | barasertib -0.033 | [7] 0.105 | [8] -0.029 | [6] -0.169 | saracatinib 0.023 | Tubastatin A 0.022 | [2] 0.025 | defactinib -0.077 | [3] 0.054 | encorafenib -0.001 | [9] 0.035 | alisertib -0.114 | gefitinib -0.057

MARF1 (UniProt Q9Y4F3)
inactive: vemurafenib -0.093 | barasertib 0.051 | [7] -0.059 | [8] 0.007 | [5] -0.027 | [6] -0.059 | saracatinib 0.027 | sotrastaurin 0 | alvocidib -0.024 | Tubastatin A -0.194 | [2] 0.024 | defactinib -0.157 | [3] -0.021 | encorafenib 0.053 | [9] 0.086 | alisertib -0.056 | gefitinib 0.02

MEX3A (UniProt A1L020)
inactive: vemurafenib -0.094 | [8] 0.191 | saracatinib 0.055 | Tubastatin A 0.037 | defactinib -0.068 | [3] 0.037 | alisertib -0.097 | gefitinib 0.207

MAPKAP1 (UniProt Q9BPZ7)
inactive: [7] 0.031 | [8] 0.005 | saracatinib 0.057 | sotrastaurin -0.045 | Tubastatin A -0.125 | [2] -0.119 | [3] 0.081 | encorafenib -0.051 | [9] 0.036 | alisertib -0.094 | gefitinib 0.07
